DAX1 inh-1 = NR0B1 (DAX1) inhibition; P51843; HEK293 Gal4-DAX1 luciferase reporter, luminescence; inhibition, % at 6.75 µM; 340,000 tested, 0.99% active; AID 504766;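 active = inhibition above the mean over all tested compounds plus 3 SD, cut at about 4.2% in these data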;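 note: 0% = DAX1-transfected cells with DMSO and 100% = empty-vector control cells with DMSO; inhibition shows as a rise in luminescence from relieved DAX1 repression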
Target sequence (P51843 207-470 limits assumed): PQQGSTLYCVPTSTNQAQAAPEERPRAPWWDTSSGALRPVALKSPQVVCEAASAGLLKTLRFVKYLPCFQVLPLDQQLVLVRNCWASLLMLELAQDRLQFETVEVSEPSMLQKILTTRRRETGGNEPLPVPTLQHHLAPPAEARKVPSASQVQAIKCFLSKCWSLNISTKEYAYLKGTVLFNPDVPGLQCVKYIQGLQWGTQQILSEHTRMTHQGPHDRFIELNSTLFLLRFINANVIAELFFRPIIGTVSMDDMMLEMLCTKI
DAX1 inh-2 = blocks DAX1 repression of SF-1 activated StAR promoter | inhibition, % at 6.8 µM | 370,000 tested, 1.1% active | HEK293T StAR-luciferase reporter, SF-1/DAX-1 repression relief;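 active = inhibition above the mean over all tested compounds plus 3 SD, cut at about 3.6% in these data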;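 note: 0% = DAX-1 cells with DMSO and 100% = cells lacking DAX-1 with DMSO; higher inhibition means more luminescence from relief of DAX-1 repression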
hgDAF12 agonist = agonists of H. glycines DAF-12 nuclear receptor | HEK293 GAL4-hgDAF12 UAS-luciferase reporter, agonist luminescence; normalized to butyrate control | activation, % at 6.8 µM | 370,000 tested, 1.8% active | AID 687014;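 active = activation above a cutoff set at the mean of all screened compounds plus 3 SD, cut at about 10% in these data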;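 note: 0% = DMSO wells and 100% = sodium butyrate wells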
ssDAF-12 act = activates DAF-12 receptor from parasite S. stercoralis; 370,000 tested, 1% active; AID 652126; activation, % at 6.8 µM; HEK293 ssDAF-12/GRIP1 lit1-tk-luc reporter, luminescence; % of 3 µM dafachronic acid response;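 active = activation above the mean over all tested compounds plus 3 SD, cut at about 0.9% in these data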;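 note: 0% = DMSO-only wells and 100% = 3 µM delta7-dafachronic acid wells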
hcDAF-12 act = H. contortus DAF-12 activation, primary screen; HEK293 hcDAF-12 lit1-tk-luc reporter, luminescence; 0% DMSO, 100% Δ7-dafachronic acid; activation, % at 6.8 µM; 370,000 tested, 1.4% active;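 active = activation above the mean of all tested compounds plus 3 SD, cut at about 5.5% in these data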;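 note: 100% = response to 3 µM Δ7-dafachronic acid high control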
Active calls of the source: *; . = no result given. Compounds with a hit are over-represented: about 4.1% of the library has one in this group of screens.

SMILES	DAX1 inh-1	DAX1 inh-2	hgDAF12 agonist	ssDAF-12 act	hcDAF-12 act
CCC(=O)Nc1ccc2c(c1)ncn2C	-1.2	-0.7	1.7	-1.2	-1.2
O=C(NC1CCCCN(Cc2ccc(Cl)cc2)C1=O)c1ccc(F)cc1 (centres undefined)	.	-1.4	-0.4	-1.5	-2.0
COC(=O)[C@]12C[C@H](CC(=O)N3CCSCC3)C(=O)N(Cc3ccc(Cl)cc3Cl)C1=C[C@H](C1CCCC1)O[C@@H]2C	.	-0.7	6.9	-0.7	-1.4
C=CCN1C(=O)[C@@H](CC(=O)NCCCC)[C@]2(C(=O)OCC)CCCCC/C=C/12	.	-0.1	1.4	-1.3	1.1
COc1ccc(/C=C/C(=O)N(C)C2CCCCC2)cc1Br	2.6	0.5	5.5	-1.4	-1.3
CC(=O)C(C)Oc1ccc2c3c(c(=O)oc2c1)CCCCC3 (centres undefined)	1.6	-0.1	11.1*	-1.3	3.6
COc1ccc(/C=C2\SC(=O)N(CCC(=O)N(C)C3CCS(=O)(=O)C3)C2=O)cc1 (centres undefined)	0.4	0.2	-0.8	-0.7	-0.7
c1ccc2c(c1)Cc1cc(CN3CCOCC3)ccc1-2	1.9	2.7	13.2*	0.0	2.6
COc1cc(C)ccc1OCc1cc(C(=O)NC(C)Cn2cncn2)no1 (centres undefined)	2.1	1.8	11.1*	0.7	4.4
COc1ccc(N2CCN(CCCNC(=O)c3ccc(CS(=O)(=O)c4ccc(OC)cc4)o3)CC2)cc1	-0.6	-0.6	-1.3	-0.6	-1.3
O=C(CSc1nc(-c2ccc(F)cc2)cc(C(F)(F)F)n1)NCCN1CCOCC1	1.7	0.2	0.1	-1.4	0.0
Cc1csc(SCC(=O)Nc2sccc2C(N)=O)n1	0.3	0.4	10.8*	-0.6	0.5
COc1ccc(C(=O)Nc2cnc3ccccn3c2=O)cc1	4.1	3.0	11.7*	-0.3	1.2
CCc1noc(C)c1C(=O)Nc1nc2ccc(S(C)(=O)=O)cc2s1	1.1	2.4	5.6	-0.8	0.6
O=C(CCCc1ccccc1)Nc1nnc(C(F)(F)F)s1	-1.1	-0.9	-3.2	-1.3	0.2
Cc1ccc2nc(CN(C)C(=O)[C@@H](Cc3ccccc3)NC(=O)[C@H]3O[C@@H](n4cnc(C(N)=O)n4)[C@H](O)[C@@H]3O)[nH]c2c1	.	0.1	-0.7	-1.1	-0.9
COCCCN1C(=O)[C@H](CC(=O)N2CCOCC2)[C@]2(C(=O)OC)CCCCC=C12	.	0.0	-2.3	-0.7	0.1
O=C(N[C@@H](Cc1cccnc1)C(=O)N1CCC[C@H]1C(=O)NCc1ccccc1)c1ccccc1	.	0.6	3.3	-0.2	-1.5
COc1ccc(Nc2nc(-c3cccs3)cs2)c(OC)c1	4.9*	2.9	9.9	1.1*	5.2
O=C1C(=Cc2cccs2)C(=O)c2ccccc21	-0.2	-0.4	-0.3	-1.1	-1.3
CCC(C)(C(=O)NC1CCCCC1)N(C)C(=O)c1ccccn1 (centres undefined)	0.1	-0.1	2.2	-0.7	6.1*
c1cc(-c2cc3cc4c(cc3cn2)OCO4)cs1	1.4	1.9	6.9	1.2*	5.8*
CN1N=C2c3ccccc3CCCC2C1c1ccc(F)cc1 (centres undefined)	2.0	0.3	2.4	-0.2	5.6*
Cc1c(C(=O)N/N=C/c2ccccc2Cl)[nH][nH]c1=O	.	1.2	5.8	-0.8	-0.9
CNC(=O)C1=C(C)Nc2nc3ccccc3n2C1c1ccc(F)cc1 (centres undefined)	2.0	-0.1	2.7	-1.0	-0.9
SMILES	DAX1 inh-1	DAX1 inh-2	hgDAF12 agonist	ssDAF-12 act	hcDAF-12 act
Cc1ccc(C)c(NC(=O)c2cc(-c3cccnc3)nc3ccccc23)c1	6.3*	0.7	-0.5	-1.3	-0.3
COc1ccc(C(=O)O/N=C(\N)c2ccncc2)cc1OC	1.2	-0.2	4.5	-1.0	0.2
CC(C)c1ccc(C(=O)Nc2cccnc2)cc1	1.0	1.9	10.5*	-0.1	4.2
COC(=O)[C@]12C[C@H](CC(=O)NCC34CC5CC(CC(C5)C3)C4)C(=O)N(CCc3ccc(OC)c(OC)c3)C1=C[C@H](C(C)C)O[C@@H]2C1CC1	.	0.3	-0.1	-0.6	-1.2
C/C(CC(=O)Nc1ccccn1)=N\NC(=O)C(=O)Nc1cccc(C)c1	0.4	0.1	-1.3	-1.6	-1.0
O=C(N/N=C\c1cc2c(cc1Cl)OCO2)c1cccs1	0.5	2.5	12.7*	0.1	3.6
